Laboratory results taken from PubChem BioAssay AID2540 (Sanford-Burnham Center for Chemical Genomics, 2010).
Screen size: about 330,000 compounds; about 4,100 (1.2%) were called active. Cut-off read from the data, not from the text of the source: active = inhibition above about 50%; inactive = the rest. This excerpt belongs to a sample that is enriched for actives.

biological target: Sentrin-specific protease 8 (Homo sapiens) (UniProt Q96LD8); test: blockers of human SENP8 peptidase activity – biochemical, luminescence, primary screen (AID 2540); details: purified SENP8, Z-RLRGG-aminoluciferin cleavage, at 10 µM, stronger effect = higher value
Sequence (Q96LD8 whole entry, looked up): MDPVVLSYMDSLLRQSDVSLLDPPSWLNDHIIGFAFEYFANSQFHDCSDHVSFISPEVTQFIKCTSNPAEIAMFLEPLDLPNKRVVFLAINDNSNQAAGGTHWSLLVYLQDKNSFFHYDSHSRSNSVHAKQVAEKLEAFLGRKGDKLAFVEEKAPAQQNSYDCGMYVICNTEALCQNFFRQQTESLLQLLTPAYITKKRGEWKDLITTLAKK

| Compound | inhibition |
| --- | --- |
| Brc1ccccc1CN1CCC(Cc2ccccc2)CC1 | 3.24% (inactive) |
| CCc1ccc(NC(=O)CCNS(=O)(=O)c2cccs2)cc1 | -0.839% (inactive) |
| O=C(NN=Cc1ccc(N2CCOCC2)cc1)c1cc2ccccc2cc1O | -1.63% (inactive) |
| CC(C)Oc1ccc(Oc2ccc(C(F)(F)F)cn2)cc1 | -8.39% (inactive) |
| CCN(CC)c1ccc(S(=O)(=O)N2CCCCC2)cc1NC(=O)C1=COCCO1 | -1.53% (inactive) |
| CC(C)Cn1c(SCC(=O)Nc2ccc(Cl)cc2F)nc(O)cc1=O | 0.222% (inactive) |
| O=C(COC(=O)c1cccnc1Cl)Nc1ccc(S(=O)(=O)N2CCOCC2)cc1 | -1.74% (inactive) |
| CCCOc1ccc(C(=O)NCCc2ccccc2)cc1 | 52% (active) |
| CCN(CC)CCNc1nc(-c2ccc(OC(F)F)cc2)c(C)s1 | -5.12% (inactive) |
| Cc1noc(C)c1COC(=O)COc1ccc(-c2ccccc2)cc1 | -5.47% (inactive) |
| COc1ccc(-n2ncc3c(SCC(=O)NNC(C)=O)ncnc32)cc1 | 53.4% (active) |
| CSCCC(NC(=O)COc1ccccc1)C(=O)OCCOc1ccc(Br)cc1 (stereo not drawn) | -20.5% (inactive) |
| O=C(Nc1ccccc1C(=O)O)c1ccc(N2C(=O)C3CC=CCC3C2=O)cc1 (stereo not drawn) | 21.2% (inactive) |
| COc1ccc(C(=O)COC(=O)c2ccc([N+](=O)[O-])s2)cc1OC | 61.6% (active) |
| CC(Sc1nncn1C)C(=O)NCCC1=CCCCC1 (stereo not drawn) | 5.55% (inactive) |
| O=C(OCC(=O)N1CCN(c2ccccc2)CC1)c1ccc([N+](=O)[O-])s1 | 58.1% (active) |
| COC(=O)c1ccc(NC(=O)Nc2ccc(C)cc2)cc1 | -16% (inactive) |
| CCCc1ccc(OCCNC(=O)c2ccco2)cc1 | 2.92% (inactive) |
| O=C(CNCc1ccco1)Nc1cc(S(=O)(=O)N2CCOCC2)ccc1N1CCCC1 | -6.3% (inactive) |
| CCOc1ccc(C(=O)Nc2cccc(-c3ccc4nncn4n3)c2)cc1 | -9.4% (inactive) |
| CC(C)C(=O)Nc1cccc(C(=O)Nc2ccc3c(c2)OCO3)c1 | 1.49% (inactive) |
| COc1ccc(/C=C2\SC(=O)N(CCC(=O)NC3CCS(=O)(=O)C3)C2=O)cc1 (stereo not drawn) | 2.13% (inactive) |
| Oc1ccccc1-c1cc(-c2ccc(Cl)cc2)n[nH]1 | 89.8% (active) |
| CC(C)CCNC(=O)c1ccc2c(Cl)c3c(nc2c1)CCC3 | 81.1% (active) |

| Compound | inhibition |
| --- | --- |
| Cn1cccc1C(=O)OCC(=O)NCCc1ccccc1 | -2.12% (inactive) |
| CC1(C)C/C(=N/Nc2ccc([N+](=O)[O-])cc2[N+](=O)[O-])C(C)(C)O1 | -5.03% (inactive) |
| CCCc1cc(C(=O)Nc2ccc(Cl)cn2)cs1 | 66.2% (active) |
| CCOc1ccc(C(=O)CCN2CCOCC2)cc1 | -4.08% (inactive) |
| CCCCNC(=O)C1CCCNC1=O (stereo not drawn) | -10.4% (inactive) |
| COc1ccc(C(=O)Nc2nc(-c3ccc(S(=O)(=O)N4CCOCC4)cc3)cs2)cc1 | -0.876% (inactive) |
| CCOc1ccccc1C1CC(c2ccc(Cl)cc2)Nc2nc(N)nn21 (stereo not drawn) | 0.924% (inactive) |
| Cc1ccc(-c2cc(N)on2)cc1 | -6.42% (inactive) |
| Cc1[nH]n(-c2ccccc2)c(=O)c1N=Nc1ccccc1C(=O)N1CCCCC1 | -1.4% (inactive) |
| Cc1ccc(C)c(NC(=O)NNC(=O)c2ccc3ccccc3c2O)c1 | -2.4% (inactive) |
| O=C(OC1CCOC1=O)c1cccc(S(=O)(=O)Nc2ccc(F)cc2)c1 (stereo not drawn) | 2.88% (inactive) |
| Cc1ccc(N(Cc2ccccc2O)C(=O)c2ccccc2F)cc1 | 9.54% (inactive) |
| COC(=O)c1c(NC(=O)c2ccccc2F)sc2c1C(C(=O)OC)CC2 (stereo not drawn) | -3.54% (inactive) |
| CCN1CCN(c2cc3nc(C)n(Cc4ccccc4)c(=O)c3cc2NC(=O)c2ccccc2F)CC1 | -6.48% (inactive) |
| O=S(=O)(c1cccs1)N1CCc2ccccc2C1 | -2.48% (inactive) |
| CCOCCc1nn2c(=O)cc(CSCC(=O)Nc3cccc(C)c3C)nc2s1 | -0.564% (inactive) |
| O=C(N/N=C/c1sc(N2CCCCC2)nc1-c1cccs1)c1cccnc1 | -8.56% (inactive) |
| Cc1ccc(/C(N)=N/OC(=O)COc2ccc(Cl)c(C)c2)cc1 | -7.2% (inactive) |
| CSc1nnc2ccc(-c3ccc(C)cc3)nn12 | -14.2% (inactive) |
| COc1cc(C(=O)OCc2ccc([N+](=O)[O-])cc2)cc(OC)c1OC | 15.6% (inactive) |
| Cc1ccc2sc(NNC(=O)c3ccc4c(c3)OCCO4)nc2c1C | -5.8% (inactive) |
| c1c2c(cc3sc(N4CCCCC4)nc13)OCCO2 | 96.5% (active) |
| Cc1nc2cc(NC(=O)Nc3cccc(F)c3)ccc2n1C | 90.8% (active) |
| COc1ccc(C(=O)Nc2ccccc2C(=O)N/N=C/c2ccc(O)c(OC)c2)cc1 | 96.1% (active) |

| Compound | inhibition |
| --- | --- |
| Fc1ccc2nc(-c3ccccc3)nc(SCc3nnc(-c4ccccc4)o3)c2c1 | 9.5% (inactive) |
| COc1cccc(C(=O)Nc2nc3ccc(S(C)(=O)=O)cc3s2)c1 | 82.5% (active) |
| CCOc1ccccc1NC(=O)Cn1nnc(C(=O)NCc2cccs2)c1N | 19.3% (inactive) |
| COCC(C)n1c(C)cc(C(=O)COc2ccc(C)nc2[N+](=O)[O-])c1C (stereo not drawn) | 4.55% (inactive) |
| CC(C)n1cnc2c(NCc3ccccc3)cc(N[C@@H](CO)Cc3ccccc3)cc21 | 72.8% (active) |
| O=C1C2CCCN2C(=O)N1CCCCN1CCN(c2cccc(C(F)(F)F)c2)CC1 (stereo not drawn) | 11.4% (inactive) |
| CC(C)Sc1ncnc2c1cnn2-c1ccccc1 | 38.9% (inactive) |
| O=C(Nc1ccc(O)cc1)c1ccc(NC(=O)c2ccco2)cc1 | -13.6% (inactive) |
| CCCCNC(=O)c1ccccc1NC(=O)c1ccccc1N(C)S(C)(=O)=O | -5.03% (inactive) |
| O=C(/C=C/NCc1ccc(F)cc1)c1ccccc1 | -2.04% (inactive) |
| O=[N+]([O-])c1ccc2oc(-c3cccc(O)c3)nc2c1 | 84.7% (active) |
| CN(c1ccc2nc3ccccc3c(=O)n2n1)C1CCCCC1 | 92.6% (active) |
| CC(=O)Nc1ccccc1NC(=O)c1cc(C)cc(C)c1 | -8.13% (inactive) |
| Cc1cc(C(=O)Nc2nnc(C3CC3)s2)c(C)s1 | 74.1% (active) |
| Cc1nc2ccc(C(=O)N/N=C/c3ccc(O)cc3)cc2[nH]1 | -3.65% (inactive) |
| CCOC(=O)/C(=C\c1ccc([N+](=O)[O-])cc1)C(=O)c1cc(C(C)=O)c(Nc2ccccc2)s1 | 6.19% (inactive) |
| COc1ccc(/C=N/NC(=O)c2cc(-c3cccc(C)c3)nc3ccccc23)cc1O | 10.3% (inactive) |
| O=CN1CCN(C(=O)c2ccc(Br)o2)CC1 | 0.91% (inactive) |
| COc1ccc(CCc2nc(-c3cccs3)no2)cc1 | -14.5% (inactive) |
| CCCn1c(CCNc2nc(-c3ccc(OC)cc3)cs2)nc2ccccc21 | 1.24% (inactive) |
| CCCCNC(=O)N1CCN(S(C)(=O)=O)CC1 | -11% (inactive) |
| COc1ccc2oc(-c3cccc(NC(=O)CSc4ccc(Cl)cc4)c3)nc2c1 | -5.16% (inactive) |
| CC(=O)Oc1ccc(-c2nc3c(C)cccc3c(=O)o2)cc1 | -1.45% (inactive) |
| O=C(CCc1nc2ccccc2c(=O)[nH]1)OCC(=O)c1cccc(Cl)c1 | -5.04% (inactive) |

| Compound | inhibition |
| --- | --- |
| O=C(Nc1ccccc1C(=O)NCC1CCCO1)c1ccccc1F (stereo not drawn) | -12.9% (inactive) |
| C/C(=N\Nc1nncc2ccccc12)c1ccc(Cl)c([N+](=O)[O-])c1 | 5.46% (inactive) |
| COc1ccc(C)cc1N(C)C(=O)c1coc(=O)c2ccccc12 | -8.47% (inactive) |
| O=C(c1ccco1)N1CCN(C(=O)c2cc(-c3ccccc3F)no2)CC1 | 3.2% (inactive) |
| Cc1cccc(C)c1Nc1nnc(SCC(=O)Nc2sccc2C#N)s1 | 9.07% (inactive) |
| Cn1cnc(C(F)(F)F)c1-c1ccc([N+](=O)[O-])cc1 | 2.27% (inactive) |
| O=C(Nc1c2c(nn1-c1ccc(F)cc1)CS(=O)C2)C12CC3CC(CC(C3)C1)C2 (stereo not drawn) | -3.44% (inactive) |
| Cc1ccc(NC(=O)CSCC(=O)Nc2sccc2C#N)cc1 | 10.4% (inactive) |
| COc1ccc(/C=N/Nc2ccccc2C(=O)O)cc1 | 96.1% (active) |
| O=C(O)c1cc(S(=O)(=O)N(Cc2ccccc2)c2ccccc2)ccc1Cl | 3.75% (inactive) |
| O=C(COC(=O)c1ncc(Cl)c(Cl)c1Cl)NC1CCS(=O)(=O)C1 (stereo not drawn) | -7.58% (inactive) |
| O=C(O)Cc1ccc(NC(=O)Nc2cccc3ccccc23)cc1 | -11% (inactive) |
| CCC1Nc2ncnc(N3CCN(c4ccccc4)CC3)c2N(Cc2ccc(Cl)cc2)C1=O (stereo not drawn) | -14% (inactive) |
| O=C1/C(=C/c2cccs2)SC(=S)N1C1CCS(=O)(=O)C1 (stereo not drawn) | 10.2% (inactive) |
| Cc1cc(N=Nc2ccc3ccccc3c2)ccc1O | 95.5% (active) |
| Cc1cccc(NC(=O)Cc2ccc(Br)cc2)n1 | -12.8% (inactive) |
| CCCCCC(=O)N1CCN(S(=O)(=O)c2ccc3c(c2)OCCCO3)CC1 | 0.168% (inactive) |
| O=c1[nH]n(-c2ccc([N+](=O)[O-])cc2)c(=O)c2ccccc12 | -5.71% (inactive) |
| O=C(Nc1cc(Cl)ccc1N1CCOCC1)c1ccc(N2CCCC2=O)cc1 | 6.24% (inactive) |
| Cc1cccc(NS(=O)(=O)c2ccc(C)c(C(N)=O)c2)c1 | 0.196% (inactive) |
| COc1ccc(-c2noc(CNC(=O)C(C)Oc3ccccc3)n2)cc1 (stereo not drawn) | -0.358% (inactive) |
